Read-out in test [1]: Transforming Growth Factor (TGFA), TGFA (gene 7039)
The test is described as follows: LTEA_HepaRG_TGFA: Life Technologies and Expression Analysis (LTEA) Assay for Transforming Growth Factor (TGFA) using HepaRG (AID 2283532; active = hit-call score of the fitted dose curve at least 0.9, where 1 is the maximum; inactive = score below 0.9). Conditions: mRNA level, 48 h; actives raise or lower the signal. Summed up:
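Differentiated human HepaRG cells, plated 48 h then switched to serum-free induction medium, were exposed in duplicate for 48 h to 8-point half-log series from 100 uM in 0.5% DMSO. TGFA mRNA measured by qRT-PCR, normalized to ACTB/GAPDH/POLR2A, bidirectional fit versus DMSO.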

Read-out in test [2]: Transforming Growth Factor (TGFB1), TGFB1 (gene 7040)
Put plainly: LTEA_HepaRG_TGFB1: Life Technologies and Expression Analysis (LTEA) Assay for Transforming Growth Factor (TGFB1) Transporter using HepaRG (AID 2283533; active = hit-call score of the fitted dose curve at least 0.9, where 1 is the maximum; inactive = score below 0.9). Particulars: mRNA level, 48 h; actives raise or lower the signal. Summed up: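 HepaRG, 48 h post-plating, switched to serum-free induction medium; chemicals 100 uM top, half-log, 8 pts, 0.5% DMSO, dup; 48 h exposure; RNA → Fluidigm TaqMan qRT-PCR; norm ACTB/GAPDH/POLR2A; bidirectional fit vs DMSO.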

Read-out in test [3]: TIMP1, TIMP1 (gene 7076)
Put plainly: LTEA_HepaRG_TIMP1: Life Technologies and Expression Analysis (LTEA) Assay for TIMP1 using HepaRG (AID 2283534; active = hit-call score of the fitted dose curve at least 0.9, where 1 is the maximum; inactive = score below 0.9;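 also: TaqMan qRT-PCR signal normalized to ACTB GAPDH and POLR2A housekeeping genes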). Conditions: mRNA level, 48 h; actives raise or lower the signal. Summed up: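 Readout is TIMP1 mRNA level measured by qRT-PCR and normalized to three housekeeping genes. Human HepaRG cells were treated for 48 h in duplicate at eight concentrations up to 100 uM (0.5% DMSO); gain or loss fitted against DMSO.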

Read-out in test [4]: Tumor necrosis factor receptor 1 (TNFRSF1A), TNFRSF1A (gene 7132)
Put plainly: LTEA_HepaRG_TNFRSF1A: Life Technologies and Expression Analysis (LTEA) Assay for Tumor necrosis factor receptor 1 (TNFRSF1A) using HepaRG (AID 2283535; active = hit-call score of the fitted dose curve at least 0.9, where 1 is the maximum; inactive = score below 0.9). Particulars: mRNA level, 48 h; actives raise or lower the signal. Put shortly:
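Read-out is TNFRSF1A transcript level by TaqMan qRT-PCR, normalized to three housekeeping genes, scored as gain or loss of signal versus 0.5% DMSO. Human HepaRG cells received test chemicals for 48 h at up to 100 uM (half-log series).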

Read-out in test [5]: Thyroid Hormone Responsive (THRSP), THRSP (gene 7069)
Put plainly: LTEA_HepaRG_THRSP: Life Technologies and Expression Analysis (LTEA) Assay for Thyroid Hormone Responsive (THRSP) using HepaRG (AID 2283536; active = hit-call score of the fitted dose curve at least 0.9, where 1 is the maximum; inactive = score below 0.9). Particulars: mRNA level, 48 h; actives raise or lower the signal. Summed up:
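Differentiated human HepaRG cells were exposed in duplicate for 48 h in serum-free induction medium to eight concentrations (top 100 uM, half-log steps, 0.5% DMSO). Expression was quantified by TaqMan qRT-PCR, normalized to ACTB, GAPDH and POLR2A, with bidirectional fitting against DMSO.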

Read-out in test [6]: Cellular tumor antigen p53 (Homo sapiens) (UniProt P04637)
The test is described as follows: LTEA_HepaRG_TP53: Life Technologies and Expression Analysis (LTEA) Assay for Tumor Protein P53 (TP53) using HepaRG (AID 2283537; active = hit-call score of the fitted dose curve at least 0.9, where 1 is the maximum; inactive = score below 0.9). Particulars: mRNA level, 48 h; actives raise or lower the signal. Summed up:
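Gain or loss of TP53 mRNA signal is scored relative to 0.5% DMSO after 48 h chemical treatment of HepaRG liver cells, tested in duplicate at eight half-log concentrations up to 100 uM.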

Read-out in test [7]: UDP glucuronosyltransferase (UGT1A1), UGT1A1 (gene 54658)
Put plainly: LTEA_HepaRG_UGT1A1: Life Technologies and Expression Analysis (LTEA) Assay for UDP glucuronosyltransferase (UGT1A1) using HepaRG (AID 2283538; active = hit-call score of the fitted dose curve at least 0.9, where 1 is the maximum; inactive = score below 0.9). Particulars: mRNA level, 48 h; actives raise or lower the signal. Summed up: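 Human liver HepaRG cultures receive test chemical for 48 h, up to 100 uM in 0.5% DMSO, with phenobarbital induction controls. UGT1A1 mRNA is measured by qRT-PCR and normalized to ACTB, GAPDH and POLR2A.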

Read-out in test [8]: UDP glucuronosyltransferase (UGT1A6), UGT1A6 (gene 54578)
Put plainly: LTEA_HepaRG_UGT1A6: Life Technologies and Expression Analysis (LTEA) Assay for UDP glucuronosyltransferase (UGT1A6) using HepaRG (AID 2283539; active = hit-call score of the fitted dose curve at least 0.9, where 1 is the maximum; inactive = score below 0.9). Particulars: mRNA level, 48 h; actives raise or lower the signal. Summed up:
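HepaRG, 48 h post-plating switch to serum-free induction medium; chemical 48 h, 100 uM top, half-log x8, duplicate, 0.5% DMSO. Phenobarbital 1mM induction control. UGT1A6 mRNA by TaqMan qRT-PCR; gain/loss fit vs DMSO.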

Read-out in test [9]: X-box binding protein 1 (XBP1), XBP1 (gene 7494)
Put plainly: LTEA_HepaRG_XBP1: Life Technologies and Expression Analysis (LTEA) Assay for X-box binding protein 1 (XBP1) using HepaRG (AID 2283540; active = hit-call score of the fitted dose curve at least 0.9, where 1 is the maximum; inactive = score below 0.9). Conditions: mRNA level, 48 h; actives raise or lower the signal. Put shortly: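 Transcript levels of XBP1, measured by qRT-PCR and normalised to three housekeeping genes, were fitted bidirectionally relative to 0.5% DMSO controls. Human HepaRG cells received eight-point half-log dilutions from 100 uM for 48 h.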

A short description of test [10]: LTEA_HepaRG_LDH_cytotoxicity: Cytotoxicity Assessment in the Life Technologies and Expression Analysis (LTEA) Assay (AID 2283563). Put shortly: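 Cells were thawed and plated for 48 h. Medium was then replaced with serum-free induction medium. Chemicals (8 half-log points, maximum 100 uM, 0.5% DMSO) were added in duplicate for 48 h, after which spent medium was assayed for LDH.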

Test [11] can be described thus: TOX21_p53_BLA_p2_viability: Viability Assessment in the Tox21 HCT-116 p53 Agonism Beta-lactamase Assay, Phase 2 (AID 2283591).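 Also: compound exposure lasted 16 h at 37 °C; actives lower the ATP signal meaning cytotoxicity.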 Summed up: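 HCT-116 p53-bla cells (4000/well) rested 5 h at 37C, then received compounds in DMSO (217-fold dilution) for 16 h at 37C, 5% CO2. After the CCF4 read, CellTiter-Glo was added; ATP luminescence was read after 30 min at room temperature.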

The target of test [12] is Cellular tumor antigen p53 (Homo sapiens) (UniProt P04637). The test is described as follows: TOX21_p53_BLA_p2_ratio: Tox21 HCT-116 p53 Agonism Beta-lactamase Assay, Ratio, Phase 2 (AID 2283592). Put shortly: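 HCT116 p53-bla; 4000 cells/well; 5 h pre-incubation; cpd in DMSO, 217-fold dilution; 16 h 37C/5% CO2; CCF4-AM 2 h RT; Ex 405, Em 460/530 ratio; DMSO = baseline; positive fitting direction.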

The nature of test [13]: TOX21_p53_BLA_p3_viability: Viability Assessment in the Tox21 HCT-116 p53 Agonism Beta-lactamase Assay, Phase 3 (AID 2283593).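 Also: cells exposed to compound for 16 h before reading.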 Summed up: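 HCT-116 cells (4000/well) rested 5 h at 37C, then got DMSO compounds by pin tool (217-fold dilution) for 16 h at 37C, 5% CO2. After the bla read, CellTiter-Glo was added and luminescence read at 30 min, room temperature.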
For test [14], the target named is Cellular tumor antigen p53 (Homo sapiens) (UniProt P04637). The test is described as follows: TOX21_p53_BLA_p3_ratio: Tox21 HCT-116 p53 Agonism Beta-lactamase Assay, Ratio, Phase 3 (AID 2283596). Summed up:
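HCT116 p53-bla cells (4000/well) given compound in DMSO (217-fold dilution) after 5 h, incubated 16 h at 37C. CCF4-AM substrate 2 h at room temperature; 460/530 nm emission ratio, gain fitted against DMSO.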

A short description of test [15]: TOX21_p53_BLA_p4_viability: Viability Assessment in the Tox21 HCT-116 p53 Agonism Beta-lactamase Assay, Phase 4 (AID 2283597).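 Also: hits lower the luminescence signal meaning cytotoxicity.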 Put shortly: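 Cells plated, 5 h pre-incubation; DMSO compounds pinned (217-fold dilution); 16 h, 37C/5% CO2; CCF4-AM 2 h RT; CellTiter-Glo 30 min RT; luminescence read.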
The target of test [16] is Cellular tumor antigen p53 (Homo sapiens) (UniProt P04637). The test is described as follows: TOX21_p53_BLA_p5_ratio: Tox21 HCT-116 p53 Agonism Beta-lactamase Assay, Ratio, Phase 5 (AID 2283599). Put shortly:
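HCT-116 cells carrying a p53-inducible beta-lactamase reporter were seeded at 4000 cells/well and dosed after 5 h with compound in DMSO (217-fold dilution). After 16 h at 37C, CCF4-AM substrate was added for 2 h, and the 460/530 nm emission ratio was scored as gain-of-signal versus DMSO.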

A short description of test [17]: TOX21_p53_BLA_p5_viability: Viability Assessment in the Tox21 HCT-116 p53 Agonism Beta-lactamase Assay, Phase 5 (AID 2283600). Put shortly:
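4000 cells/well; 5 h pre-incubation; DMSO compounds pin-transferred, 217-fold dilution; 16 h, 37C/5% CO2; CCF4-AM 2 h RT; CellTiter-Glo 30 min RT; luminescence.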

The target of test [18] is Cellular tumor antigen p53 (Homo sapiens) (UniProt P04637). Put plainly: TOX21_p53_BLA_p4_ratio: Tox21 HCT-116 p53 Agonism Beta-lactamase Assay, Ratio, Phase 4 (AID 2283601). Summed up:
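HCT116 cells carrying an inducible beta-lactamase reporter were plated at 4000 cells/well, rested 5 h, then exposed to compounds in DMSO (217-fold dilution) for 16 h at 37C. CCF4-AM substrate was loaded 2 h at room temperature; 460/530 nm emission ratio scored gain-of-signal versus DMSO.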

The nature of test [19]: Tanguay_ZF_120hpf_MORT_legacy: (Legacy) Oregon State University Tanguay Lab 120 Hour Post-fertilization zebrafish Assay for Mortality (AID 2283633). Put shortly:
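5D WT zebrafish, chorion removed 4 hpf; 1 embryo/well from 6 hpf; static exposure to 120 hpf, 28C, dark, sealed. Final DMSO 0.64%. Readout: binary mortality, brightfield, 24 + 120 hpf; DMSO as negative control.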

For orientation: AC50 means the concentration giving half of the maximal activity seen.

Results filed as inconclusive are left out. Calls of active or inactive are those of the source. The calls were made as follows, unless noted: active = hit-call score of the fitted dose curve at least 0.9, where 1 is the maximum; inconclusive = response in the unintended direction; inactive = score below 0.9.

Chain of Cellular tumor antigen p53 (Homo sapiens) (P04637 whole entry, looked up): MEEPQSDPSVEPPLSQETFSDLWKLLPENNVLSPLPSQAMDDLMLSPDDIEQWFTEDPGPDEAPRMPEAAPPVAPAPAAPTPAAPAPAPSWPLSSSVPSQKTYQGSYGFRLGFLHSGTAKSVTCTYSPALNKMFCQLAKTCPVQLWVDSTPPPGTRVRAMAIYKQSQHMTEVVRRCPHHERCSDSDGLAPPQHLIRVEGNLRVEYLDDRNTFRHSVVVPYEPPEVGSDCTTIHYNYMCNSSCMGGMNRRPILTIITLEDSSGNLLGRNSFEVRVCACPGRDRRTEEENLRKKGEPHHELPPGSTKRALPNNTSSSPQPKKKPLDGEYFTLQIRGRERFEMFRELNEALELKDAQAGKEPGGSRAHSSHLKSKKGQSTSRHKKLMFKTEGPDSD

For `c1cc[n+]2c(c1)-c1cccc[n+]1CC2`, the call in test [1], in test [2], in test [3], in test [4], in [5] and in [6] was inactive. Also, the compound was called inactive in [7], in [8], in [9], in test [10], in [11] and in [12]. Besides, the outcome in test [13], in test [14], in test [16], in test [17], in [18] and in test [19] was inactive. For the same compound, in test [15], the AC50 was 20 µM (active).
